FEN1 inhibitor = human FEN1 inhibition; Recombinant FEN1 flap cleavage, fluorescence, 15 min; Potency, µM (top dose mostly 114 µM), inactives show at the highest dose activity change, negative = inhibition, hits mostly inhibitors; 0.35% of 390,000 active; further: on the % scale 0 is the no-effect control and ±100 the full control effect; nearly all actives have a fitted effect of over 65% in size
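Nuclease activity of 10 nM FEN1 was measured after 15 min of room-temperature exposure to titrated compounds, by adding 50 nM flap substrate and reading plates at 0 and 15 min.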
Pol eta inh = blocks human DNA polymerase eta activity | Potency, µM (series often up to 114 µM), without a hit: at the highest dose activity change, negative = inhibition, usual class: inhibitors | Q9Y253 | AID 588591 | recombinant Pol eta, fluorescent DNA replication assay | 1.2% of 390,000 active; further: on the % scale 0 is the no-effect control and ±100 the full control effect
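Fluorescent replication assay: 50 nM final substrate added after a 15 min room-temperature compound preincubation with 10 nM enzyme. Signal taken at 0 min and again at 10 min.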
Pol kappa inh = DNA polymerase kappa (human) inhibition. Q9UBT6. purified Pol kappa, fluorescent DNA synthesis assay, 10 min. Potency, µM (titrated, usually from 107 µM), for the others: top-dose activity, negative = inhibition, hits mostly inhibitors. 0.53% of 400,000 active; further: on the % scale 0 is the no-effect control and ±100 the full control effect
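Readout: fluorescence, taken kinetically at 0 and 10 min. Conditions: 10 nM Pol kappa, 15 min RT compound preincubation, 50 nM substrate final. Controls: enzyme-free buffer wells.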
POLB inh = DNA polymerase beta (human) inhibition. 1.3% of 340,000 active. Potency, µM (top dose mostly 114 µM), without a hit: at the top dose activity change, negative = inhibition, usual class: inhibitors. P06746. AID 485314. Pol beta primer extension/strand displacement, fluorescence kinetic; further: on the % scale 0 is the no-effect control and ±100 the full control effect
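Enzyme-only controls used 10 nM Pol beta; buffer lacking enzyme served as negative control. Compound preincubated 15 min, then 50 nM substrate added; 0 and 10 min reads at room temperature.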
POLI inh = blocks human DNA polymerase iota activity; Pol iota fluorescent replication assay, 10 min; Potency, µM (doses to about 115 µM), inactives show top-dose activity, negative = inhibition, most hits filed as inhibitors; 1% of 390,000 active
Target sequence (Q9UNA4 whole entry, looked up): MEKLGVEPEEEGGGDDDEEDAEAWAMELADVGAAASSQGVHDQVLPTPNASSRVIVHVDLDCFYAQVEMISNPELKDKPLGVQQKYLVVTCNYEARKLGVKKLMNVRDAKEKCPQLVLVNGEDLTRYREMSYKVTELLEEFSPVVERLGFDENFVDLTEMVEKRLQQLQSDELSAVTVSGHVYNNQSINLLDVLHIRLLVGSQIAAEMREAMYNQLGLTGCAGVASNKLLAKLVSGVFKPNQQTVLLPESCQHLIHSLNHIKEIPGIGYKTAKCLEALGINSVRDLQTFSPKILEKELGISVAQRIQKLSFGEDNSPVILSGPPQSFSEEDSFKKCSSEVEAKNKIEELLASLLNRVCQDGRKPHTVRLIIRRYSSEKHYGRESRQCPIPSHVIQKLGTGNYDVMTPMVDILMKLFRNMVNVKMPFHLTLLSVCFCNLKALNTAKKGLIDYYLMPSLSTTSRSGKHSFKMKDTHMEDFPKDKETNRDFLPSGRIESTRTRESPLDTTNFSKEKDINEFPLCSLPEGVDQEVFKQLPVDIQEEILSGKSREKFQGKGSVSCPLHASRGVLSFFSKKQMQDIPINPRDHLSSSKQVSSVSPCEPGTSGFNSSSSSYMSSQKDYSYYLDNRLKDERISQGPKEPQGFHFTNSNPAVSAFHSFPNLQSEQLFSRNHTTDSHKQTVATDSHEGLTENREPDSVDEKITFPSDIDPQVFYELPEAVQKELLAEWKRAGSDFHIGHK
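Pol iota at 10 nM preincubated 15 min with compounds at room temperature; reaction started with fluorescent substrate, 50 nM final. Fluorescence read kinetically at 0 and 10 min; buffer-only wells as negative control.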
PGK inhibitor = blocks T. brucei phosphoglycerate kinase | P07378 | PGK/GAPDH coupled, Kinase-Glo luminescence, 60 min | Potency, µM (doses to about 57.5 µM), for the others: at the highest dose activity change, negative = inhibition, most hits filed as inhibitors | 0.043% of 380,000 active | AID 602233; further: on the % scale 0 is the no-effect control and ±100 the full control effect; nearly all actives have a fitted effect of over 60% in size
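Luminescent ATP detection (Kinase-Glo Plus) follows a 60-minute room-temperature incubation, with wells lacking PGK as controls. Buffer: 100 mM TEA (pH 7.6), 5 mM MgCl2, 0.01% Tween-20. Coupling enzyme GAPDH (100 nM final) supplies unstable 1,3-BPG in-well.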
Numbers without * were called inactive; i = inactive; ? = inconclusive; · = not tested or not shown; ! = repeats disagree; [ ] = remark or other dose. Sampled rows, rich in hits. Any-hit rate of the full collection: about 2.4%. The call rests on the fitted dose curve; in most records, active means well fitted curve in the direction sought with a large enough effect; inconclusive means small, poorly fitted or top-dose-only effect, or another doubt; inactive means no such curve, though single readings can be large; an effect the other way counts as inactive or inconclusive. Potency means the concentration at half of the fitted maximal effect.

SMILES	FEN1 inhibitor	Pol eta inh	Pol kappa inh	POLB inh	POLI inh	PGK inhibitor
Cc1cc(C)c(NC(=O)c2sc3nc(C)cc(C)c3c2NC(=O)c2ccccc2)c(C)c1	-4.2%	-3.2%	-3.3%	-3.1%	3.6%	7.5%
CC(=O)Nc1ccc(-c2ccc(NC(C)=O)c(O)c2)cc1O	-1.2%	35.5µM*	?	?	?	-8.1%
O=c1c(O)c(-c2ccc(O)cc2O)oc2cc(O)cc(O)c12	28.2µM*	7.94µM*	4.23µM*	4.47µM*	3.98µM*	·
CC(C)c1nn2c(=O)cc(COC(=O)c3cccc(NC(=O)CCc4ccccc4)c3)nc2s1	0.6%	-8.2%	-7.0%[60.1 µM]	13.8%	41.3%	-3.3%
N#Cc1ccc(-c2cccs2)nc1SCc1ccc(Cl)cc1Cl	-5.5%	-20.2%	5.4%	-0.6%	9.5%	-3.7%
c1cncc(-c2nc(-c3ccc4c(c3)OCO4)cs2)c1	-8.2%	?	-8.5%	?	-3.6%	-3.0%
O=c1cc(O)c2sc(Nc3ccc(F)c(Cl)c3)nc2[nH]1	-3.2%	-12.4%	-2.1%	56.2µM*	42.6%	-3.2%
O=[N+]([O-])c1ccc2c(c1)C=CC2	-20.2%	·	79.4µM*	·	79.4µM*	·
COc1ccc(C(=O)NC(C(=O)OCC(=O)Nc2sccc2C(N)=O)C(C)C)cc1 (stereo unspecified)	18.6%	89.1µM*	-30.4%	·	?	-8.3%
N#Cc1c(-c2ccccc2)nc(SCC(=O)N(c2ccccc2)c2ccccc2)[nH]c1=O	-4.7%	?	-7.3%	-17.5%	-18.7%	3.2%
O=C(CSc1ccc(-c2ccco2)nn1)c1cccc([N+](=O)[O-])c1	-30.3%	?	?	28.2µM*	12.6µM*	5.1%
CCOC(=O)c1sc(=S)n(-c2ccccc2)c1NC(C)=O	79.4µM*	-12.7%	-17.8%	-0.5%	?	i
O=c1[nH]n2c(=O)c3c([nH]c2c1N=Nc1cccc(C(F)(F)F)c1)CCCC3	?	?	-27.6%	17.8µM*	-4.4%	-11.3%
OCc1cc2c(cn1)[nH]c1ccccc12	·	·	7.0%[19.4 µM]	·	·	·
O=[N+]([O-])c1ccc(-c2nc(NCc3ccccc3)c3ccccc3n2)cc1	-2.2%	79.4µM*	-16.1%	1.1%	45.9%	-4.3%
O=[N+]([O-])c1ccc2nc(-c3ccccc3)n(OCc3ccc(Cl)cc3)c2c1	1.5%	15.8µM*	?	28.2µM*	-5.0%	-10.8%
CC(=O)c1ccc(Nc2c3ccccc3cc3occc23)cc1	·	·	4.3%[60.1 µM]	·	·	·
CCCn1nnc(NC(=S)NC(=O)/C=C/c2ccco2)n1	?	?	50.1µM*	?	?	-3.6%
COC(=O)c1n[nH]n(-c2ccccc2)c1=O	3.9%	-6.8%	10.3%	31.0%	0.6%	-0.9%
CCCCn1c(C)cc2c(c1=O)C1O[C@](c3ccsc3)(Cc3cc(OC)c(OC)cc31)O2	·	·	·	2.6%[22.9 µM]	·	·
O=C(Nc1ccncc1)C1C(=O)c2ccccc2N(Cc2ccccc2)C1=O (stereo unspecified)	10.0%	·	-2.8%	·	?	·
CCOc1ccccc1-n1nnc(-c2nc(-c3ccccc3C)no2)c1C	2.7%	-3.4%	8.7%	-5.0%	22.2%	i
Cc1cc(C)c(S(=O)(=O)NCCSCc2ccco2)c(C)c1	-22.6%	20µM*	?	·	22.4µM*	-8.0%
Oc1c(CN2CCCCC2)cc(COCc2ccccc2)c2cccnc12	?	-12.1%	-16.1%	4.9%	95.9%	-2.7%
Cc1ccccc1C(=O)OCC(=O)NCc1ccco1	1.7%	?	-32.5%	·	50.1µM*	-26.4%
SMILES	FEN1 inhibitor	Pol eta inh	Pol kappa inh	POLB inh	POLI inh	PGK inhibitor
Cc1ccc(-n2c3nc(=O)[nH]c(=O)c-3cc3c(C)nn(-c4ccccc4)c32)cc1Cl	0.6%	-8.1%	6.3%	7.8%	-5.3%	-9.9%
O=C(Cc1ccccc1)N/N=C/c1ccc(OCC(=O)Nc2ccccc2)cc1	6.8%	?	-8.8%	28.2µM*	-10.9%	3.1%
CC1CCCCN1CC(=O)Nc1sc2c(c1C#N)CCC2 (stereo unspecified)	15.7%	?	-23.4%	?	?	-8.8%
COc1ccc(-c2cnc(C)o2)cc1S(=O)(=O)Nc1ccc(F)cc1F	0.3%	?	3.8%[60.1 µM]	?	?	-6.3%
O=c1oc2ccc(Br)cc2cc1-c1nc2c(s1)CCc1ccccc1-2	8.5%	·	-3.9%	·	15.1%	·
O=C(N/N=C/C(Cl)=C/c1ccc([N+](=O)[O-])cc1)C(=O)Nc1ccccc1C(=O)O	?	44.7µM*	?	20µM*	17.8µM*	?
O=C(N/N=C1\CCCc2oc(C(=O)O)cc21)c1ccccc1	-18.5%	3.0%	-11.3%	9.0%	-6.1%	-4.4%
O=C(COc1ccccc1)NNC(=O)c1cc2ccccc2o1	-5.8%	0.3%	-5.3%	-2.2%	20.6%	-1.7%
COc1cccc(Cn2c(NCc3ccco3)nc3c2c(=O)n(C)c(=O)n3C)c1	4.6%	-6.4%	5.9%	5.6%	20.2%	-10.6%
CCOC(=O)C(=O)Nc1ccc(S(=O)(=O)Nc2ncccn2)cc1	-6.0%	-4.5%	-12.9%	89.1µM*	-11.3%	-2.1%
O=C1S/C(=C\C=C\c2ccco2)C(=O)N1c1ccc(O)cc1	-14.1%	?	?	7.94µM*	31.6µM*	-0.9%
COC(=O)c1ccc(NC(=O)c2nc(SCc3ccccc3F)ncc2Cl)cc1	10.0%	·	-2.5%	·	54.4%	·
COc1ccc(S(=O)(=O)N2Cc3ccccc3CC2C(=O)Nc2ccc3c(c2)OCO3)cc1 (stereo unspecified)	-0.8%	-15.1%	-1.4%	6.5%	13.3%	i
O=C(O)COc1ccccc1/C=N/NC(=O)COc1ccc(-c2ccccc2)cc1	?	50.1µM*	-0.6%	?	-7.2%	?
Nc1ccc2nc(-c3ccc(Cl)cc3)[nH]c2c1	?	-22.9%	14.0%	0.3%	2.4%	-6.6%
CCc1c(C)nc2cc(-c3cccc(Br)c3)[nH]n2c1=O	-9.3%	-28.0%	3.9%	25.1µM*	5.5%	-13.6%
Cc1cc(=O)oc2cc(OCC(=O)N3CCN(c4ccc(F)cc4)CC3)ccc12	4.4%	-6.9%	?	19.8%	39.8µM*	-3.0%
Cc1nn(-c2ccc(Cl)cc2)c(Cl)c1/C=N/NC(=O)c1ccc(NS(=O)(=O)c2cccs2)cc1	-23.6%	79.4µM*	-16.0%	·	-3.6%	-9.0%
CCNc1ncc2nc(CCc3ccccc3)c(=O)n(C[C@H]3CCCO3)c2n1	·	·	-6.5%[60.1 µM]	·	·	·
CC(=O)N1CCN(c2ccc(NCc3ccc(C)s3)cc2)CC1	?	-16.0%	-4.5%	3.9%	50.1µM*	-8.8%
